Experimental data published in PubChem BioAssay.

test: differential killing of epithelial or mesenchymal cells, primary screen, imaging, PC-3E GFP, TEM4-18 mCherry, co-culture (AID 1345086); conditions: imaging cell counts, measured here: epithelial PC-3E GFP cell survival, at 1 µM;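 also: cells exposed to compound for 72 h before imaging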

Compound	normalised cell number
CC(=O)NC1[C@@H](O)C2OC(c3ccccc3)OCC2O[C@H]1Sc1ccccc1 (some centres undefined)	1.06
COC(=O)/C=C/C(C)=C/C=C/C(C)=C/C=C/C=C(C)/C=C/C=C(C)/C=C/C(=O)O	1.29
COc1cc2c(cc1OC)C1C(=O)c3c(O)cc4c(c3OC1CO2)C=CC(C)(C)O4 (centres undefined)	0.94
COC(=O)CC1C(C)(C)C(OC(C)=O)[C@@H]2[C@@H](OC(C)=O)[C@]34O[C@@]2(O)C1(C)C3CC[C@]1(C)C4=CC(=O)O[C@H]1c1ccoc1 (some centres undefined)	0.89
COc1cc(C)c(Oc2cc(C)cc(O)c2O)c(O)c1	1.18
Cc1c(O)c(O)cc2oc3cc(O)cc(O)c3c(=O)c12	1.06
COC1=CC(=O)C(C)=C(C[C@@H](C)O)C1=O	0.99
COC(=O)C1O[C@H](OC)[C@@H](OCc2ccccc2)[C@@H](OCc2ccccc2)C1O (some centres undefined)	1.14
Clc1ccc2ncc(Cl)nc2c1	0.91
C[C@@H]1CCC2[C@](C)(CO)[C@@H](O)CC[C@]2(C)[C@@]12CC[C@@](CO)(CCO)O2 (some centres undefined)	1.01
NC(=O)C[C@H](NC(=O)OCc1ccccc1)C(=O)O	0.87
CC[C@H](O)c1oc(=O)cc(OC)c1C	1.01
CCC[C@@H]1Cc2cc3c(-c4c(O)cc(O)c5c(O)c6c(cc45)C[C@@H](CCC)OC6=O)c(O)cc(O)c3c(O)c2C(=O)O1	1.2
COC(=O)C[C@H]1C2(C)CC34OC5(C)O[C@]6(C7/C(=C(/O)C(C)C)C(=O)O[C@@H](c8ccoc8)[C@]7(C)C(OC(C)=O)[C@@H](OC(C)=O)[C@]6(O5)C13C)[C@H](OC(C)=O)[C@@]4(O)C2OC(=O)C(C)C (some centres undefined)	1.08
C[C@]12C=CC(=O)NC1CCC1C2CC[C@@]2(C)C1CC[C@@H]2C(=O)Nc1cc(C(F)(F)F)ccc1C(F)(F)F (some centres undefined)	1.1
OCc1cc(Br)ccc1Cl	1.07
C=C1[C@@H](C)C2[C@H](Cc3c[nH]c4ccccc34)NC(=O)[C@]23C(=O)/C=C/C(=O)[C@H](OC(C)=O)/C(C)=C/[C@@H](C)C/C=C/[C@H]3[C@@H]1O (some centres undefined)	0.94
COC(=O)[C@]12Oc3c(c(O)cc4c3C3C=C[C@]5(C4)C(=C(O)c4c(O)cc(C)cc4[C@@H]5OC(C)=O)C3=O)C(O)=C1C(=O)C=C[C@@H]2O	0.87
Cc1cc(O)c(C(=O)c2c(O)cccc2O)c(C(=O)O)c1	1.15
CCCCCCCCC[C@H]1O[C@]2(O)CC[C@H](O)[C@]2(O)[C@@H]1O	0.93

Compound	normalised cell number
C/C=C/[C@@H]1CC[C@@H]2C[C@H](C)CC[C@H]2[C@]1(C)C(=O)[C@H]1OC(=O)[C@@H](CO)N(C)C1=O	1.06
O=C(O)CCCCCCCC(O)C(O)CCCCCCO (centres undefined)	1.11
COc1c(N2CC[C@@H](CN)C2)c(F)cc2c(=O)c(C(=O)O)cn(Cc3ccc4ccccc4c3)c12	0.86
O=C(O)CC1OCc2c(O)cccc21 (centres undefined)	0.95
C=C1[C@@H](C)C2[C@H](Cc3c[nH]c4ccccc34)NC(=O)[C@]23C(=O)/C=C/[C@H](O)C(=O)/C(C)=C/[C@@H](C)C/C=C/[C@H]3[C@@H]1O (some centres undefined)	0.96
CO[C@H]1CC(O[C@@H]2/C(C)=C/C[C@@H]3C[C@@H](C[C@]4(C=C[C@H](C)[C@@H](C5CCCCC5)O4)O3)OC(=O)[C@@H]3C=C(C)[C@@H](O)C4OC/C(=C\C=C\[C@@H]2C)[C@]43O)O[C@@H](C)C1O[C@H]1C[C@H](OC)[C@@H](O)[C@H](C)O1 (some centres undefined)	1.06
C/C=C/[C@@H]1C=C[C@@H]2C[C@H](C)CC[C@H]2[C@]1(C)/C(O)=C1\C(=O)[C@H](CO)N(C)C1=O	0.99
CC(C)CC1OC23SCC(c4ccccc4)N2C(=O)C1C(C)(C)S3 (centres undefined)	1.15
COC(=O)[C@@H](C)Oc1ccc(O)cc1	0.93
CC1(C)C(=O)C=C[C@@]2(C)C1C=C[C@]1(C)C2CC[C@@]2(C)[C@H](c3ccoc3)OC(=O)[C@H]3O[C@]321 (some centres undefined)	0.56
C=C(C)C#CC1=C[C@@H](O)[C@@H]2O[C@]2([C@H](O)C=C(C)C)[C@@H]1O	0.96
C[C@@H](O)[C@H]1C(=O)N2C(C(=O)O)=C(SC3CN[C@H](C(=O)N(C)C)C3)[C@H](C)[C@H]12 (some centres undefined)	0.98
Cc1cc(O)c2c(c1)Cc1cccc(O)c1C2=O	1.28
O[C@@H]1[C@H](O)CO[C@H]1O	1.11
Cc1ccc(S[C@H]2OC(CO)C(O)[C@@H]3OC(=O)N[C@H]23)cc1 (some centres undefined)	1.01
CC1CN(c2c(F)c(N)c3c(=O)c(C(=O)O)cn(C4CC4)c3c2F)C[C@H](C)N1 (some centres undefined)	1.03
CCC(C)[C@H]1O[C@]2(CC[C@@H]1C)C[C@@H]1C[C@@H](C/C=C(\C)[C@@H](OC3C[C@H](OC)C(O[C@H]4C[C@H](OC)[C@@H](O)[C@H](C)O4)[C@H](C)O3)[C@@H](C)/C=C/C=C3\COC4[C@H](O)C(C)=C[C@@H](C(=O)O1)[C@]34O)O2 (some centres undefined)	1.17
CC(=O)N[C@@H]1[C@@H](OC(C)C(=O)O)[C@H](O)[C@@H](CO)O[C@H]1O (some centres undefined)	1.06
COc1c(F)c(F)cc2c(=S)c(C(=O)O)cn(C3CC3)c12	1.14
